Hits are enriched below; roughly 7.5% of the tested compounds scored in any of these assays.
ELG1 genotoxic: genotoxicity induction in ELG1-luciferase HEK293T cells. Potency, µM (doses to about 46 µM), without a hit: at the top dose activity change, positive = activation, actives largely listed as activators. HEK293T ELG1-luciferase reporter, luminescence, 16 h. 330,000 tested, 1.3% active. AID 504466; note: % of control where 0% means no effect; nearly all actives have a fitted effect of over 60% in size
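Quantitative HTS format in 1536-well plates. HEK293T ELG1-luciferase reporter cells receive test compound and are incubated 16 hr at 37 °C, 5% CO2; ONE-Glo added, 30 min room temperature, then luminescence read.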
SMN2 splice enh: SMN2 splice variant enhancement; Potency, µM (top dose mostly 46.1 µM), inactives show at the highest dose activity change, positive = activation, actives largely listed as activators; HEK293 SMN2-luciferase splicing reporter, luminescence, 30-36 h; 210,000 tested, 2.8% active; note: % of control where 0% means no effect; nearly all actives have a fitted effect of over 55% in size
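HEK293 cells carry an SMN2 minigene-luciferase reporter in which exon 7 inclusion puts luciferase in frame. Cells were seeded at 2000 cells/well, attached for 10-12 hours, then exposed to compounds for 30-36 hours at 37C before ONE-Glo luminescence.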
Rab9 promoter act: activators of Rab9 promoter; Huh7 Rab9 promoter-luciferase reporter, luminescence, 24 h; 320,000 tested, 2.8% active; AID 485297; Potency, µM (highest dose often 9.22 µM), inactives show at the highest dose activation, negative = inhibition, hits mostly activators; note: % of control where 0% means no effect; nearly all actives have a fitted effect of over 60% in size
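Cells were plated at 1500 per well in reduced-serum medium with 10% FBS and left 2 h. Compound in DMSO was then added for 24 h at 37 °C. Reporter signal was read by luminescence after 10 min with luciferase detection reagent.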
Luc counter: blocks Kinase-Glo luciferase, a counter-screen artifact | AID 1379 | 200,000 tested, 0.28% active | Potency, µM (highest dose often 38.3 µM), inactives show at the top dose activity change, negative = inhibition, actives largely listed as inhibitors | Kinase-Glo luciferase, ATP luminescence, 8 min | Q27757; note: % is set by controls: 0 for no effect and ±100 for the full control effect; nearly all actives have a fitted effect of over 60% in size
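Compounds were added to a substrate mix at pH 7.2 (50 mM imidazole, 10 uM ATP, within the enzyme's linear range), followed by Kinase-Glo detection reagent; luminescence was measured after 8 minutes at ambient temperature.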
FLuc modulator: firefly luciferase modulation, counter-screen for miR-21 project. purified FLuc, Km substrates, luminescence inhibition. 360,000 tested, 6.9% active. AID 588342. Potency, µM (series often up to 57.5 µM), without a hit: at the top dose activity change, negative = inhibition, most hits filed as inhibitors;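 note: plate controls were vehicle for no effect and reference inhibitor for full effect; nearly all actives have a fitted effect of over 55% in size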
Target sequence (P08659 whole entry, looked up): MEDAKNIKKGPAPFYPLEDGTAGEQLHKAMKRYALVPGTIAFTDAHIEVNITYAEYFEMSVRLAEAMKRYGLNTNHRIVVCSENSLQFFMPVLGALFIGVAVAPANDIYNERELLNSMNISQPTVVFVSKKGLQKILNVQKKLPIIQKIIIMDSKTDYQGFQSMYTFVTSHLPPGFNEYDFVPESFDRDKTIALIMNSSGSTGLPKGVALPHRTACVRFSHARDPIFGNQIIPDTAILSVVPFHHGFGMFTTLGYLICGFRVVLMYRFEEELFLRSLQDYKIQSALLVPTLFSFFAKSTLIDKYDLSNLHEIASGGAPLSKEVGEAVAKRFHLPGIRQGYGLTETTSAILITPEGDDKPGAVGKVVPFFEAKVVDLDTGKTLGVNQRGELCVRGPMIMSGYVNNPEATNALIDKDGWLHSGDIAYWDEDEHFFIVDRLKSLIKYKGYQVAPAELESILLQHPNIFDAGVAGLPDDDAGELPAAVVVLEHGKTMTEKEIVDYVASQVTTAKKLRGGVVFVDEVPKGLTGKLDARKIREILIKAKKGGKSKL
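Purified P. pyralis luciferase (10nM final) with 10uM D-luciferin and 10uM ATP (Km levels) in 50mM Tris acetate pH 7.5, 10mM Mg acetate, 0.01% Tween-20, 0.05% BSA; qHTS 6-point titration, ~60 µM downward; luminescence read.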
NPC1 promoter act: NPC1 promoter activation. Huh7 NPC1 promoter luciferase reporter, 24 h. Potency, µM (highest dose often 9.22 µM), for inactives: at the top dose activation, hits mostly activators. 320,000 tested, 2.4% active. AID 485313; note: % of control where 0% means no effect; nearly all actives have a fitted effect of over 60% in size
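NPC1 promoter–luciferase Huh7 cells; 24 h compound; luminescence.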
Numbers without * were called inactive; ? = inconclusive; nt = no result given; [ ] = another dose, or the depositor's remark. Calls come from the whole dose curve; as a rule, active = well fitted curve in the direction sought with a large enough effect; inconclusive = small, poorly fitted or top-dose-only effect, or another doubt; inactive = no such curve, though single readings can be large; an effect the other way counts as inactive or inconclusive. Potency is the fitted concentration of half-maximal effect.

SMILES	ELG1 genotoxic	SMN2 splice enh	Rab9 promoter act	Luc counter	FLuc modulator	NPC1 promoter act
COC(=O)CN(C)C(=O)c1ccc2nc(Cc3cccc(Cl)c3)oc2c1	?	nt	3.55µM*	nt	23.9µM*	2.82µM*
COCC(=O)Nc1cc(C(=O)NCCc2ccccc2)ccc1Cl	?	0.631µM*	2µM*	1.5%	?	1.78µM*
c1ccc(Nc2scc(-c3ccccc3)[n+]2Cc2ccco2)cc1	?	-7.2%	?	1.2%	16.9µM*	-4.0%
CC(=O)c1cc2c(C)c(C(=O)c3ccccc3)oc2cc1O	?	-6.5%[1.84 µM]	1.58µM*	-1.1%	0.536µM*	3.98µM*
Cc1cc(NC(=O)CSc2nc(-c3cccc(F)c3)nc3c2c(=O)n(C)c(=O)n3C)no1	nt	nt	nt	nt	-2.2%	nt
O=C(c1ccccc1Br)N(Cc1ccccc1F)C1CCS(=O)(=O)C1 (centres undefined)	nt	-6.8%	nt	nt	0.5%	nt
c1ccc(CNc2ncnc3c2cnn3-c2ccccc2)cc1	?	nt	5.6%	nt	?	-12.2%
Cc1cc(NC(=O)c2ccc(-c3ccccc3F)o2)no1	?	12.6µM*	4.47µM*	-0.6%	15.1µM*	3.55µM*
COc1ccc(NC(=O)COC(=O)Cn2nnc3ccccc32)cc1	0.2%	-2.1%	0.4%	-0.9%	-10.0%	-2.9%
O=C(Nc1ccc(C#Cc2ccccc2)cc1)C1CC1	?	3.55µM*	1.41µM*	0.9%	5.36µM*	2.51µM*
COc1ccccc1-c1nc2cc(NC(=O)c3ccccc3Cl)ccc2o1	nt	10.6%	nt	nt	5.36µM*	nt
CCCC(=O)Nc1ccc2c(c1)nc(CCNC(=O)c1ccccc1)n2C	-1.5%	-1.7%	-3.6%	-3.0%	4.1%	1.5%
COc1ccccc1OCC(=O)Nc1ccc2c(c1)OCO2	25.0%	nt	21.4%	nt	15.1µM*	?
COc1ccc(/C=C(\C#N)C(=O)C(C)(C)n2cncn2)cc1	3.1%	-25.4%	-1.6%	0.1%	?	0.1%
COC(=O)c1ccc(CSc2ncnc3c2nnn3-c2ccc(F)cc2)o1	3.2%	-10.0%	-8.7%	3.3%	8.49µM*	2.7%
Cn1cnnc1SCC(=O)NC1CC1	1.8%	nt	nt	nt	nt	nt
Cc1cc(Cl)c2oc(C(=O)N(C)Cc3cc(C)[nH]n3)c(C)c2c1	14.2%	nt	2.2%	nt	-2.3%	1.6%
N#Cc1ccc(/C=N/NC(=O)c2ccccc2F)cc1	?	?	10.4%	-2.2%	?	23.1%
O=C(Nc1cccc(Cl)c1)c1ccncc1	4.0%	?	-3.6%	-3.0%	-13.2%	-3.8%
COC(=O)c1ccccc1NC(=O)c1nc(-c2ccc(Cl)cc2)n2c1CCCCC2	nt	nt	nt	nt	-6.0%	nt
Cc1cc(C)cc(NC(=O)c2sc3nc(C)cc(C)c3c2N)c1	?	nt	3.16µM*	nt	9.53µM*	1.78µM*
O=C(/C=C/C(=O)N1CCc2ccccc2C1)N1CCc2ccccc2C1	-2.1%	nt	-2.1%	nt	-2.9%	-0.4%
COc1ccccc1CNC(=O)c1ccccc1C(=O)NC(CC(C)C)C(=O)NCc1ccccc1OC (centres undefined)	-3.0%[9.26 µM]	nt	4.0%	nt	0.2%	-4.1%
COc1ccc(C(=O)N/N=C(/C)c2cccc(NC(=O)c3ccccc3F)c2)cc1	6.0%	nt	23.9%	nt	3.79µM*	?
Clc1ccc(OCCCN2CCCCC2)c(Br)c1	8.7%	?	?	-1.3%	15.1µM*	?
CSc1cccc(NC(=O)/C=C/c2ccco2)c1	?	45.3%	?	-4.4%	19µM*	12.9%
CC(=O)Nc1cccc(C(=O)N/N=C/c2ccc(C)o2)c1	-0.9%	-22.2%	-5.4%	0.1%	-3.2%	-5.5%
CS(=O)(=O)c1ccc(-c2nnc(NC(=O)c3ccco3)o2)cc1	10.1%	nt	-4.2%	nt	12µM*	0.1%
COc1ccc(/C=C2\SC(=O)N(CCC(=O)N3CCCCC3CCO)C2=O)cc1 (centres undefined)	-2.4%	nt	-1.3%	nt	9.53µM*	-3.5%

Screens (PubChem BioAssay)
